The panel holds about 83,000 compounds, 20% with a hit somewhere; the sample as a whole holds those more often.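 Step 1: grow cells in 96-well plates. Step 2: add test compound at a single concentration. Step 3: incubate 48 h. Step 4: record percent growth.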 Values without a mark were called inactive. Active and inactive are the calls of the source. The calls were made as follows: active = growth percent below 10; inactive = the rest.
Columns and labels:
Assay in all cases: NCI-60 one-dose screen, 48 h (100 = growth as untreated, 0 = no growth, -100 = all killed)
Settings in all cases: 10 µM unless noted
[1] = system: NCI-H23 lung
[2] = system: NCI-H226 lung
[3] = system: NCI-H322M lung
[4] = system: HOP-62 NSCLC
[5] = system: NCI-H460 lung
[6] = system: HOP-92 NSCLC
[7] = system: NCI-H522 lung
[8] = system: A549/ATCC NSCLC
[9] = system: 786-0 renal
[10] = system: COLO 205 colon
[11] = system: DU-145 prostate
[12] = system: K-562 leukemia
[13] = system: MALME-3M melanoma
[14] = system: MDA-MB-231 breast
[15] = system: RXF 393 renal
[16] = system: SF-268 CNS
[17] = system: SF-295 CNS
[18] = system: SF-539 CNS
[19] = system: M14 melanoma
[20] = system: UACC-257 melanoma

SMILES | growth [1] | growth [2] | growth [3] | growth [4] | growth [5] | growth [6] | growth [7] | growth [8] | growth [9] | growth [10] | growth [11] | growth [12] | growth [13] | growth [14] | growth [15] | growth [16] | growth [17] | growth [18] | growth [19] | growth [20]
Nc1cccc(NC(=O)C(=O)Nc2cccc(N)c2)c1 | 105% | 93.6% | 109% | 96.1% | 117% | 89.8% | 91.7% | 97.1% | 68.5% | 127% | 107% | 95.3% | 141% | 104% | 87.5% | 101% | 98.1% | 111% | 87.4% | 
O=C(O)c1cccc2c1-c1ccccc1C2=O | 98.4% | 91.6% | 83.9% | 95.3% | 105% | 80.8% | 88.2% | 101% | 102% | 99.8% | 114% | 119% | 85.8% | 96% | 90.4% | 105% | 96.6% | 97.9% | 94.5% | 
CC(=O)CC(C)(C)c1ccc(Cl)cc1 | 95.5% | 99% | 107% | 93.3% | 108% | 80% | 95.5% | 103% | 97.8% | 116% | 108% | 101% | 108% | 106% | 98% | 95.7% | 101% | 102% | 96.8% | 101%
O=C1C=CC(=O)N1c1ccc(Cc2ccc(N3C(=O)C=CC3=O)cc2)cc1 | 86% | 84.8% | 100% | 90.5% | 94.8% | 90% | 94.5% | 111% | 97.1% | 115% | 111% | 66.4% | 88.2% | 90.3% | 106% | 118% | 121% | 93.4% | 96.8% | 
CN(C)c1ccc(/C=C\C2=[N+](C)c3ccccc3C2(C)C)cc1 | 7.51% (active) | 16.3% | 23.7% | 13.6% | 4.52% (active) | -15.6% (active) | -23.7% (active) | 2.47% (active) | 18.1% | -78.8% (active) | 16.3% | 90.8% | 20.8% | 23% | 37.3% | 6% (active) | -23.9% (active) | 22.1% | 18% | 
CC1CN(Cc2ccco2)C(=S)N(c2ccccc2)C1=O (centres undefined) | 108% | 97.3% | 99.4% | 88.1% | 98.5% | 92.7% | 92.9% | 110% | 103% | 128% | 110% | 62.7% | 97.8% | 106% | 111% | 105% | 92.3% | 90.8% | 99.6% | 
Nc1c(C(=O)Nc2ccccc2)sc2nc3c(cc12)CN(CCc1ccccc1)CC3 | 84.2% | 89.8% | 94.2% | 99.2% | 100% | 75.5% | 86.1% | 107% | 101% | 116% | 98.3% | 82.2% | 95.7% | 90.4% | 121% | 93.2% | 103% | 95.3% | 108% | 110%
Cc1cc(-c2nc3ccccc3s2)ccc1NC(=O)COc1ccc(Cl)cc1 | 79.7% | 70.6% | 106% | 89.8% | 92.8% | 83.5% | 87.8% | 109% | 93.4% | 110% | 130% | 93.7% | 106% | 96.9% | 139% | 109% | 120% | 105% | 100% | 120%
O=c1cc(-c2ccccc2)[nH]c2ccccc12 | 39.1% | 70.2% | 55.4% | 49% | 13.2% | 38.5% | -46.9% (active) | 19.1% | 32.3% | 5.72% (active) | 17.6% | 32.6% | 50% | 95.6% | 36.1% | 50.5% | 16.4% | 4.43% (active) | 15.9% | 
O=C(/C=C/c1ccc(Cl)cc1)c1ccc(O)c(CN2CCN(c3cc4c(cc3F)c(=O)c(C(=O)O)cn4C3CC3)CC2)c1 | 51.7% | 67.3% | 72.8% | 49.8% | 70.7% | 40.8% | 45.2% | 50% | 55.1% | 136% | 63.5% | 50.7% | 59.8% | 77.2% | 45.4% | 42% | 45% | 53.5% | 52.6% | 90.2%
CC[C@H](CO)Nc1nc(NCc2ccccc2)n2ncc(C(C)C)c2n1 | 13.3% | 10.3% | 14.8% | 3.3% (active) | 5.04% (active) | -8.83% (active) | 1.9% (active) | 19.7% | -2.74% (active) | -27% (active) | 7.53% (active) | 2.92% (active) | -17% (active) | 8.97% (active) | -13.9% (active) | 5.86% (active) | 0.519% (active) | -46% (active) | 8.94% (active) | 24.2%
CCN(CC)CC(O)CNc1c2ccc([N+](=O)[O-])cc2nc2cc(OC)c(OC)cc12 (centres undefined) | -27.2% (active) | -39.1% (active) | -43.5% (active) | -51% (active) | -49.6% (active) | -57.4% (active) | -65.6% (active) | -22% (active) | -8.36% (active) | -71% (active) | -29.9% (active) | 3.2% (active) | -82% (active) | -71.9% (active) | -43.4% (active) | -35.2% (active) | -8.54% (active) | -35.7% (active) | -56.7% (active) | -33.5% (active)
OC(c1cc(-c2ccccc2)nc2ccc(Cl)cc12)C1CCCCN1 (centres undefined) | 66.9% | 71.3% | 41.8% | 93.3% | -16.8% (active) | 6.52% (active) | 59.7% | 21.7% | 66.8% | -60.9% (active) | 60.1% | -18.4% (active) | -41.3% (active) | -30.5% (active) | 56.3% | 60.7% | 96.2% | 67.5% | -66.3% (active) | 70.9%
Nc1cc2ccncc2c2ccccc12 | 67.7% | 44% | 61.7% | 79.6% | 58.2% | 73.9% | 98.4% | 89.4% | 78.1% | 61.6% | 75.4% | 112% | 97.6% | 64.1% | 81.5% | 75.6% | 69.3% | 79.1% | 94.7% | 103%
OC(c1cccc(C(F)(F)F)c1)c1cnccc1NC1CCCCCC1 (centres undefined) | 26.1% | 62.4% | 46.3% | 74.4% | -23.9% (active) | 5.31% (active) | 58.6% | 53.8% | 56.2% | -76.3% (active) | 71.6% | 3.23% (active) | -77.7% (active) | 10.6% | 32.3% | 60.5% | 14.2% | 74.2% | -21.8% (active) | 39.5%
C=C1C(=O)O[C@H]2[C@H]1CC/C(Cn1cc(Cn3ccc4cc(Cl)ccc43)nn1)=C\CC[C@@]1(C)O[C@@H]21 | 13.1% | 61.4% | 76.6% | 75.7% | 64.2% | -61.6% (active) | -76% (active) | 48.5% | -71.4% (active) | -82.3% (active) | 4.94% (active) | -29.2% (active) | -67.1% (active) | -51.8% (active) | -72.2% (active) | 18.4% | 73.5% | -88.6% (active) | -4.18% (active) | 28.8%
